This note sets out measurements from PubChem BioAssay AID651815 (National Center for Advancing Translational Sciences (NCATS), 2012).

About 1,100 (52%) of roughly 2,100 compounds were called active. Inconclusive results (about 29%) are left out. Calls come from the whole dose curve; as a rule, active = well fitted inhibition curve with a large enough effect; inconclusive = small, poorly fitted or top-dose-only effect; inactive = no such curve, though single readings can be large or run the other way. The set was probably picked from earlier hits. The list shows a part of the results.
Potency is the fitted concentration of half-maximal effect.

Sequence of DNA dC->dU-editing enzyme APOBEC-3F (Homo sapiens) (Q8IUX4 whole entry, looked up): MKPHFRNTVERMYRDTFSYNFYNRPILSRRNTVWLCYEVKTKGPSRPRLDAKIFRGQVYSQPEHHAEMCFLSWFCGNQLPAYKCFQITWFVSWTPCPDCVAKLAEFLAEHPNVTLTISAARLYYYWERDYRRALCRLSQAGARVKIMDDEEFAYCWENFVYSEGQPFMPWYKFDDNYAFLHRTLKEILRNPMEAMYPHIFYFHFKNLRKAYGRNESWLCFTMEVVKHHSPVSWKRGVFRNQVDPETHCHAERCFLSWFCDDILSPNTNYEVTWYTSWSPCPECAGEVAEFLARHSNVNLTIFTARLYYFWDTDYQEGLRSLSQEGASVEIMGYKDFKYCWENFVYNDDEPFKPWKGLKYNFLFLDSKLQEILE

The target of the assay is DNA dC->dU-editing enzyme APOBEC-3F (Homo sapiens) (UniProt Q8IUX4). Description: qHTS for inhibitors of Vif-A3F interactions: Cherry picks counterscreen. Note: nearly all actives have a fitted effect of over 65% in size. The conditions noted are these: HeLa A3F-eYFP/Vif cells, eYFP fluorescence, 24 h; series mostly up to 46.1 µM. The method in brief:
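HeLa cells stably expressing A3F-eYFP and Vif, cultured overnight, then treated 24 h at 37 degrees C with compounds at several concentrations; yellow fluorescence (488 nm Ex/500-530 nm Em) imaged on Acumen; MG132 positive control.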
For the compound `CCN1CCN(c2c(/C=C3\SC(=S)N(Cc4ccco4)C3=O)c(C)c(C#N)c(=O)n2C)CC1`, the Potency was 14.6 µM (active). In the case of `S=C(NCc1ccco1)Nc1ccc(Cl)cn1` it was “inactive”; in that of `C=CCn1c(O)c(N=NC(=O)CNC(=O)c2ccco2)c2ccccc21`, 11.2 µM (active). In the case of `COc1cc(/C=N/Nc2ccc(Cl)nn2)cc(OC)c1O` it was “inactive”. The same measure for `CC(=O)c1ccc2cccc3c2c1N=CN3C`: 12.5 µM (active). Regarding `CC(=O)N1CCc2nc3sc(C(=O)c4ccc(F)cc4)c(N)c3c(C(F)(F)F)c2C1`, the Potency is 18.4 µM (active). The same measure for `COCCN(CCOC)Cc1c(O)ccc2c1O/C(=C\c1ccc(C)o1)C2=O`: “inactive”; for `Cc1ccc(CNC(=O)Cc2ccc(-n3cccc3)cc2)cc1`: 3.53 µM (active); for `CCN(CC)c1nc(C=Cc2ccc(N(C)C)cc2)c2nccnc2n1`: 0.58 µM (active). In the case of `Cc1cc(OCC(=O)Nc2nnc(C3CC3)s2)ccc1Cl` it was “inactive”; in that of `COc1cc(C(=O)OCC(=O)Nc2ccc(N3CCOCC3)cc2)ccc1OCC(C)C`, “inactive”. In the case of `Cc1ccc2nc(/C(C#N)=C/c3ccc(-c4ccc(F)cc4F)o3)[nH]c2c1` it was 4.61 µM (active); in that of `COc1ccc(NC(=O)C2Cc3c(-c4cccc(C(C)=O)c4)ccnc3O2)cn1` (stereo unspecified), 3.14 µM (active); in that of `COc1cccc(CNCCSc2nnnn2C)c1OCc1ccc(F)cc1`, “inactive”. With `C=CCSc1nnc(C)c(/C=C/Nc2ccc(Cl)cc2)n1`, the Potency is 18.4 µM (active). For the compound `Cc1nn(-c2ccc(F)cc2)c(Cl)c1/C=C1\C(=O)Nc2ccccc21`, the Potency is 5.59 µM (active). On to `Oc1ccc(C=NNC(=S)Nc2ccc(F)cc2)c(O)c1`, for which the Potency result was “inactive”. The same measure for `COc1ccc(NC(=S)NN(C)C(=S)Nc2ccc(OC)cc2)cc1`: 3.14 µM (active). The same measure for `Cc1ccc(Cl)cc1NC(=O)Nc1cn(CC(C)C)c(=O)c2ccccc12`: “inactive”. The same measure for `c1ccc2c(c1)Cc1cc3ccccc3nc1-2`: 9.2 µM (active); for `O=C(Nc1nc(-c2ccccn2)cs1)C1CCCC1`: “inactive”. `COc1ccc(-n2cc3c(-c4cccc(Br)c4)nnc(C)c3n2)cc1`: the Potency entry is “inactive”. The same measure for `N#CC1=C(N)Oc2cc(N)ccc2C1c1cccc(F)c1` (stereo unspecified): 2.5 µM (active).

For `CCC(=C/c1sc2ccc3ccccc3c2[n+]1C)/C=C1\Sc2ccc3ccccc3c2N1C`, the Potency result was “inactive”. The same measure for `CN[C@H]1CCc2cc(OC)c(OC)c(OC)c2-c2ccc(N(C)CC(OC)OC)c(=O)cc21`: 2.8 µM (active); for `Cc1ccc(S(=O)(=O)Nc2nc3ccccc3nc2Nc2cccc(S(=O)(=O)N3CCCC3)c2)cc1`: 3.26 µM (active). Turning to `Cc1coc(NC(=O)CSc2nc(-c3ccncc3)cc(C(F)(F)F)c2C#N)n1`, the Potency was 7.31 µM (active). In the case of `COc1ccc(NC(=O)c2ccc3c(c2)c(C)c(C)n3Cc2ccc(F)cc2)cc1` it was 4.61 µM (active). The same measure for `Cc1cc(=O)oc2cc(OCC(=O)N3c4ccccc4CC3C)ccc12` (stereo unspecified): 3.53 µM (active); for `O=C(Nc1ccc(N2CCOCC2)cc1)c1cccc2ccccc12`: 15.8 µM (active).

`O=C(Nc1ccccc1-c1nc2ccccc2[nH]1)c1ccc(N2C(=O)CCC2=O)cc1`: the Potency is 16.4 µM (active).
